The source made the active and inactive calls. Unless noted, how the calls were made is not given here.

The test system of assay [1] is Wnt5a (protein binding on small-molecule microarray). Nature of the assay: Wnt5a binders on small-molecule microarray, primary screen, biophysical, 635/667 nm fluorescence (AID 1142).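 Further: fluorescence read at 667 nm with signal to noise per printed feature.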 The settings on record: 635 nm fluorescence, higher = more signal.
Assay [2] in a line: cell viability in Huh7 cells, primary screen, cytotoxicity control for HCV replication inhibitor project, CellTiter-Glo luminescence, basal, 48 h (AID 1143).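 Further: Huh7 hepatoma cells carrying a hepatitis C replication reporter with no stimulus; test concentration not given here.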 Conditions: Huh7 HCV replicon, higher = more signal, called active from +8 up or from −8 down. Background: In ATP-based viability assays light output follows the ATP content of the culture.
Assay [3] can be described thus: P. aeruginosa biofilm formation inhibitors, primary screen, PAO1 strain, BacTiter-Glo luminescence, LB-PBS (AID 1144). Conditions: 12 h, higher = more signal.
A short description of assay [4]: CREB reporter modulators without forskolin, primary screen, cell-based, PC12, CRE-LacZ reporter, unstimulated (AID 1145). Conditions: no forskolin, luminescence, 4.5 h, higher = more signal, called active from +8 up or from −8 down.
A short description of assay [5]: CREB reporter modulators under forskolin, primary screen, cell-based, PC12, CRE-LacZ reporter, forskolin-stimulated (AID 1146).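 Further: PC12 cells with 6xCRE LacZ reporter stimulated by forskolin 10 µM; beta-galactosidase reporter signal reflecting CREB driven transcription.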 The settings on record: luminescence, 4.5 h, higher = more signal, called active from +8 up or from −8 down.
The target of assay [6] is Streptavidin (Streptomyces avidinii) (UniProt P22629). Nature of the assay: streptavidin binders on small-molecule microarray, primary screen, artefact control for SMM compound annotation, biophysical, 635/667 nm fluorescence (AID 1147).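 Further: signal reflects streptavidin binding to arrayed compounds as a control protein.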 The settings on record: streptavidin binding, higher = more signal.
Assay [7] is described as follows: small-molecule binders of probe aInhba, primary screen, biochemical, small-molecule microarray, 635/667 nm fluorescence (AID 1148).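 Further: score merges 667nm spot fluorescence with signal-to-noise for antibody binding to printed compounds.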 Conditions: higher = more signal.
Assay [8] deals with Torsin-1A (Homo sapiens) (UniProt O14656). Nature of the assay: torsin A binders from cell lysate, primary screen, small-molecule microarray, wild-type, 635/667 nm (AID 1149). The settings on record: COS7 hTOR1A-WT lysate, 635 nm fluorescence, higher = more signal.
For assay [9] the target is unchanged. Nature of the assay: small-molecule binders of mutant TOR1A in lysate, primary screen, cell lysate, small-molecule microarray, COS7 lysate, 635/667 nm fluorescence (AID 1150).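 Further: score pools 667 nm emission and signal to noise measuring lysate protein binding.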 The settings on record: COS7 hTOR1A mutant lysate, 635 nm fluorescence, higher = more signal.
Assay [10] concerns Sonic hedgehog protein (Shh). Nature of the assay: small-molecule binders of Shh protein, primary screen, biochemical, small-molecule microarray, 635/667 nm fluorescence (AID 1151).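 Further: Shh protein binding to compounds spotted on small-molecule microarray slides; score combines spot fluorescence intensity with signal-to-noise across triplicate slides.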 Conditions: small-molecule microarray binding, 635 nm fluorescence; higher = more signal.
Assay [11] in a line: E. coli DRC41 culture turbidity changes, primary screen, E. coli filamentation inducer project, strain DRC41, OD650, 48 h (AID 1152).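 Further: E. coli MC1000 strain DRC41 lacking acrAB efflux pump and sulA.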 Conditions: E. coli DRC41 (acrAB sulA), higher = more signal, called active from +8 up or from −8 down.
Assay [12] can be described thus: small-molecule binders of probe aLefty1, primary screen, biochemical, small-molecule microarray, 635/667 nm fluorescence (AID 1153).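 Further: score merges spot fluorescence with signal-to-noise ratio from the scanned slide images.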 The settings on record: higher = more signal.
Assay [13] is described as follows: PSAC antagonists in infected red cells, primary screen, cell-based, P. falciparum Indochina, OD700, 1 h (AID 1154). The settings on record: P. falciparum Indochina infected RBC osmotic lysis, higher = more signal, called active from +8 up or from −8 down.
Assay [14] in a line: PSAC antagonists in infected red cells, primary screen, cell-based, P. falciparum Indochina, OD700, 2 h (AID 1155).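 Further: lysis reports solute entry through the parasite surface anion channel PSAC; channel blockers reduce lysis of infected cells.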 Conditions: P. falciparum Indochina infected erythrocytes, osmotic lysis OD700; higher = more signal, called active from +8 up or from −8 down.
Assay [15] in a line: osmotic lysis modulators in infected erythrocytes, primary screen, PSAC antagonist project, cell-based, P. falciparum Indochina, OD700, 3 h (AID 1156). Conditions: higher = more signal, called active from +8 up or from −8 down.
Assay [16] can be described thus: PSAC antagonists in infected red cells, primary screen, cell-based, P. falciparum Indochina, OD700, 18 h (AID 1157). Conditions: P. falciparum Indochina infected erythrocytes, osmotic lysis OD700, 18 h; higher = more signal, called active from +8 up or from −8 down.
Assay [17] in a line: modulators of S6 phosphorylation in cells, primary screen, cell-based, A549, cytoblot, luminescence, serum-stimulated (AID 1158).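 Further: serum-stimulated A549 lung adenocarcinoma cells; signal is phosphorylated S6 detected by cytoblot immunostaining with HRP secondary.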 Conditions: A549 phospho-S6 cytoblot, 5 h, higher = more signal.
For assay [18], the target named is NADPH oxidase 2 (Homo sapiens) (UniProt P04839). Nature of the assay: NOX2-dependent H2O2 signal modulators, primary screen, NOX inhibitor project, cell-based, HEK293-NOX2, PMA-stimulated, Amplex Red fluorescence (AID 1159). Further: test concentration not given here. Conditions: 45 min, higher = more signal, called active from +8 up or from −8 down.
Assay [19] deals with NADPH oxidase 4 (Homo sapiens) (UniProt Q9NPH5). Nature of the assay: NOX4-dependent H2O2 signal modulators, primary screen, NOX inhibitor project, cell-based, HEK293-NOX4, tetracycline-induced, Amplex Red fluorescence (AID 1160). Conditions: 45 min, higher = more signal, called active from +8 up or from −8 down.
For assay [20], the target named is NADPH oxidase 5 (Homo sapiens) (UniProt Q96PH1). Nature of the assay: NOX5-dependent H2O2 signal modulators, primary screen, NOX inhibitor project, cell-based, HEK293-NOX5, Amplex Red fluorescence (AID 1161). Conditions: HEK293-NOX5, ionomycin, 45 min, higher = more signal.
Sequence of NADPH oxidase 5 (Homo sapiens) (Q96PH1 whole entry, looked up): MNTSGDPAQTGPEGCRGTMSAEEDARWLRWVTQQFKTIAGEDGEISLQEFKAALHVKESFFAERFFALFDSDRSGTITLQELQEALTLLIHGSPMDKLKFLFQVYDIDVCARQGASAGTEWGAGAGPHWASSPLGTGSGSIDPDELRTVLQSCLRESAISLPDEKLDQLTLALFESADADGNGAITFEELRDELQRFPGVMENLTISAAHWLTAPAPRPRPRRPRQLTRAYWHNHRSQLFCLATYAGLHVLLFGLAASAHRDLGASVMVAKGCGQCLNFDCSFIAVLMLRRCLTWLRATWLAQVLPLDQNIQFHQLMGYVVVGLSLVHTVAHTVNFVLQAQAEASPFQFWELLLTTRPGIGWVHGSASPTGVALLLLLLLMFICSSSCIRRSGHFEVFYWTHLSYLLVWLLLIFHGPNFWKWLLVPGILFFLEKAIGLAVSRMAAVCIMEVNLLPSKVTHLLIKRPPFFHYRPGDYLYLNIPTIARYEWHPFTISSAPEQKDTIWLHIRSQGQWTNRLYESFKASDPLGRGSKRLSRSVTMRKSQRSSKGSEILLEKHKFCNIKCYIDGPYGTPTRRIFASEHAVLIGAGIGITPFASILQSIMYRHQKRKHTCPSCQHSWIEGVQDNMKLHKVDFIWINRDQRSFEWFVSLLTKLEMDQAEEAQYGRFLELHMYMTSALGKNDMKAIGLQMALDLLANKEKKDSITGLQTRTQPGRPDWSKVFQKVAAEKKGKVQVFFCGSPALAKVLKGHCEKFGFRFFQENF

Sequence of Torsin-1A (Homo sapiens) (O14656 whole entry, looked up): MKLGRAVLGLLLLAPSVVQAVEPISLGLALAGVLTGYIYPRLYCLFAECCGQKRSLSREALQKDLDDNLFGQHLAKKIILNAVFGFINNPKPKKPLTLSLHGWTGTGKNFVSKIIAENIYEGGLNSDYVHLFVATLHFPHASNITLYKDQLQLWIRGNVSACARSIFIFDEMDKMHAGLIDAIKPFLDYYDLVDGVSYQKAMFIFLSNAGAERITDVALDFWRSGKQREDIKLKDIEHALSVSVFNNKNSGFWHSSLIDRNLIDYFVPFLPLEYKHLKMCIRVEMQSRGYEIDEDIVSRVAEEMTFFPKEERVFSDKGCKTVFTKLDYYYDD
Sequence of NADPH oxidase 2 (Homo sapiens) (P04839 whole entry, looked up): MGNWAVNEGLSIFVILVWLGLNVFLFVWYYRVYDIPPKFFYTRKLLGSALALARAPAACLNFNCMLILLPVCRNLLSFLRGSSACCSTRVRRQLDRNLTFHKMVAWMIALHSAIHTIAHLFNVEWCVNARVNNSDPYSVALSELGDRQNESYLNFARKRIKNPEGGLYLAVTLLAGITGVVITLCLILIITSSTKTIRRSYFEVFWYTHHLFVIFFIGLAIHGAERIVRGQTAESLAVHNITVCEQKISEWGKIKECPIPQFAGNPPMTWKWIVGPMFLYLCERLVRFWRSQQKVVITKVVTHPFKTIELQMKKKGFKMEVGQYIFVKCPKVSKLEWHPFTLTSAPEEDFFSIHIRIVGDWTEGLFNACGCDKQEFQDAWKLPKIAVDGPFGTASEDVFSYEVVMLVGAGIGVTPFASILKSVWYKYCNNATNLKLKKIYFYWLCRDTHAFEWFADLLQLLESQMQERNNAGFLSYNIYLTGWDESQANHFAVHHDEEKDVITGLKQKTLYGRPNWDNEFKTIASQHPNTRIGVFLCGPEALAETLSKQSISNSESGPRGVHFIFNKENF
Sequence of Streptavidin (Streptomyces avidinii) (P22629 whole entry, looked up): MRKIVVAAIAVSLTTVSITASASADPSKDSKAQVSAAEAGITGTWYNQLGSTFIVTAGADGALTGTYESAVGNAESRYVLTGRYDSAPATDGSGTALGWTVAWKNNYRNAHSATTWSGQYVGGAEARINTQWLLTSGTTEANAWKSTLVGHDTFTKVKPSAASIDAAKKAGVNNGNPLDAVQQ
Sequence of NADPH oxidase 4 (Homo sapiens) (Q9NPH5 whole entry, looked up): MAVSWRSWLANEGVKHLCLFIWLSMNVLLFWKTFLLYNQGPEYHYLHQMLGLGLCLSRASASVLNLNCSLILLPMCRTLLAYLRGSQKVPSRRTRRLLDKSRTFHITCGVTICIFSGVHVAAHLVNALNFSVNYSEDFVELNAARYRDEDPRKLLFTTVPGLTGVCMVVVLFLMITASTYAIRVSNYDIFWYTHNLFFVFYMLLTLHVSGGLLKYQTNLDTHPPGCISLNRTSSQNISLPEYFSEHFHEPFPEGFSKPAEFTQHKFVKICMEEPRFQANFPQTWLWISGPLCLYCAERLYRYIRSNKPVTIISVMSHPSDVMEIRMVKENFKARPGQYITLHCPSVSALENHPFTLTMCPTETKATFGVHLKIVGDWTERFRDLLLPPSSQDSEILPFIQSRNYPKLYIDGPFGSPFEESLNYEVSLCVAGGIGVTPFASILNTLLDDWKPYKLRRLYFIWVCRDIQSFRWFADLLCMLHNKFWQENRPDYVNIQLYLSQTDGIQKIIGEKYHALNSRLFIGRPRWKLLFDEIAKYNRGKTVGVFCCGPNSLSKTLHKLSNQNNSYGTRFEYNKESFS

Take `CO[C@H]1COC(=O)CC=C[C@H](C)[C@@H](NS(=O)(=O)c2ccc(C)cc2)COC(=O)CC=C[C@@H]1C`: the composite z-score is 0.0341 in assay [1]; -0.0767 in assay [6]; -0.127 in assay [7]; 0.693 with Torsin-1A (Homo sapiens) [8]; 0.722 in the assay with Torsin-1A (Homo sapiens) [9]; 0.936 in assay [10]. Further, in [12], the composite z-score is -0.194. In addition, the z-score in assay [2] was -1.82 (inactive); in [3], -0.63 (inactive); in assay [4], -0.971 (inactive); in [5], -0.562 (inactive); in assay [11], -1.05 (inactive); in assay [13], 0.0723 (inactive). For the same compound, the z-score in [14] is -1.13 (inactive); in [15], 0.157 (inactive); in assay [16] it was -0.592 (inactive); in assay [17] it was 5.19; in assay [18], 0.0288 (inactive); in [19], 0.256 (inactive). For the same compound, the z-score in assay [20] was 0.622.
With `COc1ccc([Si](C)(C)[C@@H]2[C@@H](CC(=O)N3CCC[C@H]3CO)O[C@]3(C(=O)N(Cc4cccc(N5CCC5=O)c4)c4ccccc43)[C@H]2C)cc1`, the composite z-score was -0.071 in assay [1]; 1.56 in assay [6]; 0.3 in assay [7]; 0.511 with Torsin-1A (Homo sapiens) [8]; 0.413 with Torsin-1A (Homo sapiens) [9]; 2 in [10]. The composite z-score in assay [12] turned out to be 0.792. Besides, the z-score was -3.38 (inactive) in assay [2]; -1.54 (inactive) in assay [3]; 0.772 (inactive) in assay [4]; -0.662 (inactive) in assay [5]; 0.313 (inactive) in [11]; 4.64 (inactive) in [13]. The z-score in assay [14] was 0.838 (inactive); in [15], -0.745 (inactive); in [16], 0.496 (inactive); in [17] it was -0.0355; in assay [18], 2.1 (inactive); in assay [19], 1.29 (inactive). This compound displayed a z-score in assay [20] of 4.02.
For the compound `CCOC(=O)CCN1C(=O)[C@H]2[C@H]3[C@H](O)[C@H](O)CC(=NOC[C@@H](O)COCc4ccco4)[C@@H]3CC[C@H]2C1=O`, the composite z-score was -0.0579 in assay [1]; 0.663 in assay [6]; -0.197 in assay [7]; 0.584 with Torsin-1A (Homo sapiens) [8]; -0.0032 in the assay with Torsin-1A (Homo sapiens) [9]; -0.825 in [10]. This compound gave a composite z-score in assay [12] of 0.0861. Further, the z-score in assay [2] was -0.632 (inactive); in assay [3], -0.35 (inactive); in assay [4] it was 0.251 (inactive); in [5], 0.069 (inactive); in assay [11], 0.401 (inactive); in assay [13] it was 3.93 (inactive). For the same compound, the z-score in [14] is 0.63 (inactive); in assay [15] it was -0.403 (inactive); in assay [16], 0.403 (inactive); in [17] it was -0.426; in assay [18], 0.48 (inactive); in [19], 0.771 (inactive). Also, the z-score in [20] amounted to 0.6.
For `CO[C@@H]1COC(=O)CC=C[C@@H](C)[C@H](OC)COC(=O)[C@H](COCc2ccccc2)NC(=O)CC=C[C@H]1C`, the composite z-score in assay [1] is -0.0092; in assay [6] it was -1.15; in [7], -0.253; with Torsin-1A (Homo sapiens) [8], 1.35; in the assay with Torsin-1A (Homo sapiens) [9] it was 0.263; in assay [10], 1.5. The same compound returned a composite z-score in [12] of -0.147. Besides, the z-score in assay [2] was -0.069 (inactive); in assay [3] it was 0.204 (inactive); in [4], 0.0664 (inactive); in assay [5] it was -0.707 (inactive); in assay [11], -0.991 (inactive); in assay [13], -0.129 (inactive). In addition, the z-score is 0.151 (inactive) in assay [14]; 0.181 (inactive) in assay [15]; 0.354 (inactive) in assay [16]; 0.354 in assay [17]; -1.79 (inactive) in assay [18]; 0.0385 (inactive) in [19]. In addition, the z-score in [20] worked out at 0.0539.
As for `C=CC[C@@H]1C=C[C@H](ON=C(C)CCN2CCc3nc(CC)c(CC)cc3C2)[C@@H](CO)O1`, the composite z-score was determined as 0.255 in assay [1]; 0.372 in assay [6]; 0.0785 in assay [7]; 0.97 with Torsin-1A (Homo sapiens) [8]; 1.12 with Torsin-1A (Homo sapiens) [9]; 1.85 in [10]. In assay [12], this compound came in with a composite z-score of 0.288. Besides, the z-score in [2] is -0.667 (inactive); in [3] it was 0.983 (inactive); in assay [4] it was 3.51 (inactive); in assay [5], 0.319 (inactive); in assay [11], 0.31 (inactive); in [13] it was 2.65 (inactive). Besides, the z-score is 0.37 (inactive) in assay [14]; 0.412 (inactive) in [15]; 0.294 (inactive) in assay [16]; -1.15 in assay [17]; -1.24 (inactive) in [18]; 0.492 (inactive) in [19]. In assay [20], this compound showed a z-score of 1.82.
Take `CC(=O)OC[C@H]1O[C@H](CCON=C(C)CCC(=O)OC[C@H]2O[C@H](C#Cc3ccccc3)C=C[C@@H]2Oc2ccc(C)cc2)C=C[C@@H]1OC(C)=O`: the composite z-score is 0.0159 in assay [1]; 0.238 in [6]; -0.231 in assay [7]; 0.595 in the assay with Torsin-1A (Homo sapiens) [8]; 0.139 with Torsin-1A (Homo sapiens) [9]; 0.688 in assay [10]. The compound also showed a composite z-score in [12] of 0.28. In addition, the z-score is -0.474 (inactive) in assay [2]; 0.037 (inactive) in assay [3]; 0.894 (inactive) in assay [4]; 0.452 (inactive) in assay [5]; 0.604 (inactive) in [11]; 8.85 (active) in assay [13]. The z-score in assay [14] is 1.43 (inactive); in assay [15], 1.02 (inactive); in assay [16] it was 0.931 (inactive); in assay [17] it was -0.987; in assay [18], -0.772 (inactive); in assay [19], 0.384 (inactive). Further, in assay [20], the z-score is -1.64.
As to `COCC1=C2[C@@H](CCc3ccccc3)OB(O)C[C@@H]2n2c(=O)n(-c3ccccc3)c(=O)n2C1`, the composite z-score in assay [1] is 0.102; in assay [6] it was -0.324; in assay [7], -0.082; with Torsin-1A (Homo sapiens) [8] it was -0.0531; with Torsin-1A (Homo sapiens) [9] it was -0.066; in assay [10], 0.966. In assay [12], this compound yielded a composite z-score of -0.0816. The z-score was -0.405 (inactive) in [2]; 0.523 (inactive) in assay [3]; 2.22 (inactive) in [4]; -0.714 (inactive) in assay [5]; -0.144 (inactive) in assay [11]; 1.88 (inactive) in assay [13]. Further, the z-score is -0.256 (inactive) in [14]; -0.698 (inactive) in assay [15]; -0.235 (inactive) in assay [16]; 0.214 in assay [17]; -0.421 (inactive) in assay [18]; -2.2 (inactive) in assay [19]. Also, in assay [20], the z-score is -1.48.
On to `CC(CCN1CCc2nc(-c3ccccc3)c(-c3ccccc3)cc2C1)=NO[C@@H](C)c1cn([C@H](CO)Cc2ccccc2)nn1`, for which the composite z-score in assay [1] was -0.107; in assay [6], 0.52; in assay [7], 0.0131; with Torsin-1A (Homo sapiens) [8], 1.62; with Torsin-1A (Homo sapiens) [9] it was 0.482; in assay [10], 1.25. In assay [12], this compound returned a composite z-score of -0.103. Also, the z-score in assay [2] is -0.802 (inactive); in assay [3] it was -0.414 (inactive); in assay [4], 0.573 (inactive); in assay [5], -0.795 (inactive); in [11], -1.44 (inactive); in assay [13], -0.278 (inactive). The z-score in assay [14] is -1.89 (inactive); in assay [15], 0.0934 (inactive); in assay [16], -2.16 (inactive); in [17], 1.52; in assay [18], -7.26 (inactive); in assay [19] it was -1.51 (inactive). The compound further gave a z-score in assay [20] of -4.19.

The values are drawn from PubChem BioAssay.
